Compounds with a hit are over-represented: about 21% of the library has one in this group of screens.
D3 ag = activates the human D3 dopamine receptor; 410,000 tested, 0.58% active; P35462; D3R DiscoveRx beta-arrestin cells, luminescence, 90 min; AID 652048; max activation, %; in the data active = max activation above about 30%
Target sequence (P35462 whole entry, looked up): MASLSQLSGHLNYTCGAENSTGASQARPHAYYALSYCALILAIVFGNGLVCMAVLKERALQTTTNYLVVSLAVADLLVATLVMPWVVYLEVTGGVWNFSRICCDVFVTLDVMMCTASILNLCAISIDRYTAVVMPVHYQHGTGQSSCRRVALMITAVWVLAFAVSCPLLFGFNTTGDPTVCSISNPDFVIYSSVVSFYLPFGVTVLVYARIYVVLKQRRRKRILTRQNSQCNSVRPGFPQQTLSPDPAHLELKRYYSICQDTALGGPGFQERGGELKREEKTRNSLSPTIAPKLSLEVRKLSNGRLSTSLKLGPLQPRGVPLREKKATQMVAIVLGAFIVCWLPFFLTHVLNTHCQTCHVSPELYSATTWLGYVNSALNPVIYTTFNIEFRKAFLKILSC
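Agonist-mode cell screen: cells plated at 1500/well and incubated overnight at 37 °C, then exposed to library compounds for 90 min at 37 °C. Detection reagent was added for 30–60 min at room temperature, and luminescence was read.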
ClpP mod = qHTS Assay for Activators of ClpP; 340,000 tested, 1.9% active; Potency, µM (titrated, usually from 57.5 µM); purified B. subtilis ClpP, FRET peptide cleavage, 20 min; ATP-dependent Clp protease proteolytic subunit (Bacillus subtilis (strain 168)), P80244; active = well fitted falling curve with a large enough effect; inconclusive = small, poorly fitted or top-dose-only effect; inactive = no such curve, though single readings can be large or run the other way; also: the source files actives as falling curves though it sought activators and does not explain the sign; nearly all actives have a fitted effect of over 65% in size
Target sequence (P80244 whole entry, looked up): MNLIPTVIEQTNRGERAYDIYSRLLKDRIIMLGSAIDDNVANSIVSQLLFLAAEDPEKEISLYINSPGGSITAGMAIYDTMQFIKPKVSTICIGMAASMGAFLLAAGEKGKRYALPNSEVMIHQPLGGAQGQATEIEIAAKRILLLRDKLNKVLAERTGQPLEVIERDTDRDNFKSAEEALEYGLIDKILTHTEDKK
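Purified B. subtilis ClpP, 10 microg/mL final in Tris/HCl pH8 with KCl, BSA, glycerol and Tween-20, cleaved an Abz/nitrotyrosine-quenched decapeptide. Fluorescence (ex 320, em 430) was read at 0 and 20 min at room temperature. Delta was normalized to 5.8 microM ADEP and DMSO/no-enzyme controls.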
TDP1 cell noCPT = qHTS for Inhibitors of human tyrosyl-DNA phosphodiesterase 1 (TDP1): qHTS in cells in absence of CPT; 420,000 tested, 15% active; DT40 Tdp1-/- hTDP1 cells, no CPT, ATP luminescence, 48 h; AID 686978, 2013; Potency, µM (highest dose often 46.2 µM), most hits filed as inhibitors; also: nearly all actives have a fitted effect of over 55% in size
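Stably hTDP1-transfected Tdp1-null chicken DT40 cells were treated with library compounds minus camptothecin and grown for at least 48 hr at 37 °C, after which cellular ATP was quantified by luminescence.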
DRD3 antagonist = D3 dopamine receptor (human) antagonism; P35462; D3R cells, DiscoveRx beta-arrestin luminescence, antagonist mode; active compounds read low; 360,000 tested, 2.5% active; AID 652054; max response, negative = inhibition, %; in the data active = max response below about -50%; inconclusive = no clear call, values can overlap the other calls
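Cells expressing the human receptor were seeded at 1500 cells/well, incubated overnight at 37 degrees C in 5% CO2, then exposed to library compounds with dopamine controls for 90 minutes at 37 degrees C before luminescent detection.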
DT40 TDP1 CPT = DT40-hTDP1 cell growth loss with CPT | 420,000 tested, 12% active | Potency, µM (titrated, usually from 46.2 µM), usual class: inhibitors | chicken DT40 Tdp1-/-;hTDP1 cells + 20 nM CPT, ATP luminescence, 48 h; also: nearly all actives have a fitted effect of over 55% in size
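Cell growth measured by CellTiter-Glo luminescence after a minimum 48 h, 37 C compound exposure with 20 nM CPT in Tdp1-knockout DT40 cells stably expressing hTDP1, seeded 400/well; qHTS titration format.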
IL1B secr inh = inflammasome signaling inhibition, IL-1 beta readout; THP-1 LPS/ATP IL-1B secretion, AlphaLISA, 16 h; active compounds read low; activity change, % at 57.5 µM; 360,000 tested, 4.7% active; AID 743279; in the data active = activity change below about -50%; inconclusive = mostly about -30% to -49%
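THP-1 cells pretreated 1 hr with compounds (up to 57.5 uM final), then stimulated with LPS (250 ng/mL final) plus ATP (1.25 mM final); secreted IL-1B measured by AlphaLISA after 16 hr, decreased signal indicating inhibition.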
A number is an active result; . = inactive; ? = inconclusive; / = not tested or not shown; ! = a repeat was not active. Unless noted, calls follow the shape of the dose curve; as a rule, active = well fitted inhibition curve with a large enough effect; inconclusive = small, poorly fitted or top-dose-only effect; inactive = flat fitted curve, though single readings scatter.

SMILES	D3 ag	ClpP mod	TDP1 cell noCPT	DRD3 antagonist	DT40 TDP1 CPT	IL1B secr inh
COc1ccc(S(=O)(=O)N(C)C)cc1NC(=O)COC(=O)C1CC1	.	.	.	.	.	.
CCCOc1ccc(C(=O)NCCO)cc1	.	.	.	.	.	.
COC(=O)c1c(NC(=O)COc2cccc(C(F)(F)F)c2)sc2c1CCCC2	.	.	?	/	.	/
S=c1[nH]nc(-c2ccccn2)n1/N=C/c1ccc(Cl)c(Cl)c1	.	/	.	.	.	/
CC(C)(C)c1ccc(/C=C(\C#N)C(=O)NCCN2CCOCC2)cc1	.	.	.	.	.	?
CCn1c(C)c(/C=N/Nc2nc3ccccc3s2)c2ccccc21	.	.	18µM	.	18µM	?
CC1Cc2cc(S(=O)(=O)N3CCCCC3)ccc2N1C(=O)C1CCC1 (stereo not drawn)	.	.	?	.	21µM	.
COc1cccc(C(=O)NC(c2ccccc2)C2CCCC2)c1 (stereo not drawn)	.	/	?	.	?	.
Cc1ccc(C)c(NC(=O)CSc2nc(C)cs2)c1	.	.	.	.	.	.
COc1cccc(-n2c(SCC(=O)Nc3c(C)cc(C)cc3C)nc3c([nH]c4ccccc43)c2=O)c1	.	.	13µM	/	12µM	/
N#CC(C#N)=C1SC(=Nc2ccccc2)C(=Nc2ccccc2)N1c1ccccc1	.	.	8.2µM	.	5.17µM	.
O=C(NCC(c1ccco1)N1CCN(c2ccccc2F)CC1)c1ccco1 (stereo not drawn)	39	.	?	.	.	.
CCc1cccc(CC)c1NC(=O)CCS(=O)(=O)c1ccc(Br)cc1	.	.	?	/	?	/
CC1Cc2nc(SCC(=O)N3CCCCC3)n(C)c(=O)c2S1 (stereo not drawn)	.	.	?	.	.	.
COc1cccc(C(O)c2ncc(-c3ccccc3OC)[nH]2)c1 (stereo not drawn)	.	.	.	.	.	.
COc1ccc(C2Nc3ccc(NC(C)=O)cc3C(=O)N2Cc2ccccc2)cc1COc1ccc(NC(C)=O)cc1 (stereo not drawn)	/	.	18µM	/	?	/
COc1ccc(C2NC(=O)NC(C)=C2C(=O)OC2CCCCC2)cc1 (stereo not drawn)	.	.	?	.	18µM	.
CCN(/C=N/S(=O)(=O)c1ccc(Cl)cc1)CC	.	/	.	.	.	.
OC(CN1CCN(c2cccc(Cl)c2)CC1)c1ccccc1 (stereo not drawn)	.	.	.	?	.	.
C/C(=N\Nc1ccc(Cl)c(C(=O)O)c1)c1ccc[nH]1	.	/	.	.	.	.
Cc1nn(-c2ccccc2)c2c1N(CCCC(=O)NC(C)c1ccccc1)C(=O)CS2 (stereo not drawn)	.	.	?	/	15µM	/
NC(c1csc(NC(=O)Nc2cccc(Cl)c2)n1)c1ccccc1Cl (stereo not drawn)	.	.	?	.	?	-106.6
CCN(C(=O)CC(C)C)c1nnc(Cn2nnc3ccccc32)s1	.	/	21µM	.	?	.
CCCCn1nnnc1C1(C)CCC(=O)N1CCCn1ccnc1 (stereo not drawn)	.	.	16µM	-106	21µM	.
Cc1cccn2c(=O)c(/C=C(\C#N)C(=O)NC3CCS(=O)(=O)C3)c(N3CCC(C(N)=O)CC3)nc12 (stereo not drawn)	.	.	.	.	.	.
SMILES	D3 ag	ClpP mod	TDP1 cell noCPT	DRD3 antagonist	DT40 TDP1 CPT	IL1B secr inh
CC(=O)N1CCN(CC(O)Cn2c3ccccc3c3ccccc32)CC1 (stereo not drawn)	.	/	.	.	.	.
O=C(O)CN1C(=O)c2ccc(C(=O)c3ccccc3)cc2C1=O	.	.	.	.	.	.
Fc1ccc(-c2csc3ncnc(N4CCc5ccccc5C4)c23)cc1	46.4	.	?	.	16.4µM	.
CCN(C(=O)c1cc(S(=O)(=O)N2CCCCC2)c[nH]1)c1ccc(OC)cc1	.	.	23µM	.	9.2µM	.
COc1ccccc1NC(=O)NC1CC(=O)N(c2ccc3c(c2)OCCO3)C1 (stereo not drawn)	.	.	?	.	.	.
O=C1C=C(c2ccccc2)C[C@H](c2cccs2)[C@H]1n1nnc([N+](=O)[O-])n1	.	.	5.8µM	.	6.5µM	-73
O=C(O)c1ccccc1CSC1=NCCS1	.	.	.	.	.	.
COc1cc(/C=C/C(=O)c2cccs2)cc(OC)c1OC	/	/	1.5µM	/	3.8µM	/
OC(CN1CCN(Cc2ccccc2)CC1)Cn1c2ccccc2c2ccccc21 (stereo not drawn)	.	.	?	.	23.1µM	.
Cc1cc(C)cc(NC(=O)Cn2c(=O)n(Cc3ccco3)c(=O)c3oc4ccccc4c32)c1	.	.	.	/	?	/
CN(C)CCCN(C(=O)c1ccc(S(=O)(=O)N(C)Cc2ccccc2)cc1)c1nc2cc3c(cc2s1)OCO3	.	.	16µM	.	.	-51
CCOC(=O)CSc1nc2sc3c(c2c(=O)n1Cc1ccccc1)CC(C)CC3 (stereo not drawn)	.	.	11.6µM	/	?	/
CCCCCCn1cc(C(=O)O)c(=O)c2cc(F)c(N3CCN(C)CC3)cc21	.	.	18µM	.	16µM	.
CN(C)CCNC(=O)c1ccc(Sc2ccc(Br)cc2)c([N+](=O)[O-])c1	.	.	23µM	.	16µM	-70
CS(=O)(=O)c1ccc(Nc2nc(C(N)c3ccccc3Cl)cs2)cc1 (stereo not drawn)	.	?	?	.	?	.
Cc1cccc2nc(-c3ccccn3)c(Nc3ccc(F)cc3)n12	.	.	18.4µM	/	11.6µM	/
COc1ccc(Br)cc1S(=O)(=O)NNC(=O)c1c(C)nc2ccccn12	.	/	?	.	.	.
CCNC(=S)Nc1ccc(OCC)cc1	.	.	.	.	.	.
CC(C)(C)NC(=O)C(C1CC1)n1c(=O)c(-c2cc3ccccc3[nH]2)nc2ccccc21 (stereo not drawn)	.	.	?	.	18µM	.
CCOC(=O)c1[nH]c(C)c(C(=O)N2CCCC(Nc3ccc(C)c(C)c3)C2)c1C (stereo not drawn)	.	.	.	.	.	.
COC(=O)c1ccc(NC(=O)CCN2CCCCC2)cc1	.	.	.	-52!	.	.
CCOc1ccccc1C(=O)N(Cc1ccccc1)Cc1cc2cc3c(cc2[nH]c1=O)OCCO3	.	?	23µM	.	26µM	.
COC(=O)[C@@]1(Cc2ccccc2)[C@H]2C(=O)N(C)C(=O)[C@H]2[C@H]2CN=C(SCc3ccccc3)N21	.	.	?	?	15µM	.

Bioassay records from PubChem.
